Test results published in PubChem BioAssay.
Active and inactive are the calls of the source.

Legend:
[1] = test system: Human papillomavirus type 1a protein E7 (residues 44-93); assay: small molecules binding HPV E7 44-93 – biochemical, small-molecule microarray, residues 44-93, 635 nm fluorescence, primary screen (AID 1108); conditions: fluorescence 635 nm, higher = more signal;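 further: E7 fragment applied at 1 µg/mL in TBST for 1 h at 4 C; score combines spot fluorescence with its signal to noise ratio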
[2] = hepatitis C replication reporter changes, two-sided – Huh7 cells, luciferase reporter, HCV replication inhibitor project, primary screen (AID 1109); conditions: Huh7 HCV replicon luciferase reporter, 48 h; higher = more signal;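 further: huh7 hepatoma cells harbouring a luciferase neomycin HCV replicon reporter; luciferase luminescence as measure of HCV replicon replication; test concentration not given here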
[3] = target: Left-right determination factor 2 (Homo sapiens) (UniProt O00292); assay: small molecules binding LEFTY2 protein – biochemical, small-molecule microarray, 635 nm fluorescence scan, primary screen (AID 1110); conditions: higher = more signal
[4] = target: Calmodulin-1 (Homo sapiens) (UniProt P0DP23); assay: small molecules binding calmodulin-1 with EGTA – biochemical, small-molecule microarray, Cy5-labelled CALM1, profiling panel (AID 1111); conditions: Cy5-CALM1 binding fluorescence, higher = more signal;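 further: labelled calmodulin applied in Tris saline Tween buffer holding calcium plus EGTA and DTT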
[5] = target: Calmodulin-1 (Homo sapiens) (UniProt P0DP23); assay: small molecules binding Ca-loaded calmodulin-1 – biochemical, small-molecule microarray, Cy5-labelled CALM1, plus calcium, artefact control for SMM control-protein annotation, profiling panel (AID 1112); conditions: Cy5-CALM1 binding fluorescence, higher = more signal;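 further: score merges spot fluorescence with signal to noise from triplicate slides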
[6] = probe aWnt5a binding to arrayed compounds – biochemical, biotinylated probe, 635/667 nm fluorescence, primary screen (AID 1113); conditions: small-molecule microarray, higher = more signal;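 further: score merges 667 nm fluorescence intensity with signal-to-noise per printed feature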
[7] = probe aShh binding to arrayed compounds – biochemical, biotinylated probe, 635/667 nm fluorescence, primary screen (AID 1114); conditions: small-molecule microarray, higher = more signal;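 further: probe is biotin-labelled aShh protein from a stem cell growth factor screen; measures binding of labelled protein to compounds printed on the slide; score merges feature fluorescence at 667 nm with signal-to-noise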
[8] = probe aNog binding to arrayed compounds – biochemical, biotinylated probe, 635/667 nm fluorescence, primary screen (AID 1115); conditions: small-molecule microarray, higher = more signal;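 further: probe is biotinylated aNog protein used at 0.15 µg/mL for 1 h at 4 C; z-score combines 667 nm fluorescence of each spot with its signal to noise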
[9] = target: Torsin-1A-interacting protein 1 (Homo sapiens) (UniProt Q5JTV8); assay: compound microarray binding of lysate hLAP1 – cell lysate, small-molecule microarray, COS7 lysate, 635/667 nm fluorescence, primary screen (AID 1116); conditions: 635 nm fluorescence, higher = more signal
[10] = target: Alpha-bungarotoxin (Bungarus multicinctus) (UniProt P60615); assay: compounds binding labelled alpha-BTX control protein – biochemical, small-molecule microarray, Alexa647 label, 635/667 nm fluorescence, artefact control for SMM control protein annotation, profiling panel (AID 1117); conditions: alpha-BTX-A647 binding fluorescence, higher = more signal
[11] = target: Albumin (Bos taurus) (UniProt P02769); assay: compounds binding labelled BSA control protein – biochemical, small-molecule microarray, Alexa647 label, 635/667 nm fluorescence, artefact control for SMM control protein annotation, profiling panel (AID 1118); conditions: BSA-A647 binding, fluorescence 635 nm, higher = more signal;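 further: score merges 667 nm emission intensity and signal-to-noise per printed compound spot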
[12] = probe aXIP binding to arrayed compounds – biochemical, NeuroSMM set, 635/667 nm fluorescence, primary screen (AID 1119); conditions: small-molecule microarray, higher = more signal, called active from +8 up or from −8 down;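 further: probe is the protein aXip251-270 applied at 1 µg/mL to compound-printed slides; binding of probe to printed compounds measured as 667 nm fluorescence plus signal to noise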
[13] = probe aNOTCH3 binding on compound microarray – biochemical, small-molecule microarray, 635/667 nm fluorescence, primary screen (AID 1120); conditions: higher = more signal;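 further: probe is a biotin-tagged antibody raised against NOTCH3 rather than NOTCH3 protein; score merges spot fluorescence near 667 nm with spot signal to noise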
[14] = probe aNOTCH2 binding on compound microarray – biochemical, small-molecule microarray, 635/667 nm fluorescence, primary screen (AID 1121); conditions: higher = more signal;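 further: score merges feature fluorescence read at 667 nm with its signal to noise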
[15] = target: Carbonic anhydrase 2 (Homo sapiens) (UniProt P00918); assay: compounds binding carbonic anhydrase 2 – biochemical, small-molecule microarray, Alexa647-labelled CAII, profiling panel (AID 1122); conditions: CAII-A647 binding fluorescence, higher = more signal
[16] = COS7 lysate on small-molecule microarray, probe aHis, 635 nm (AID 1123); conditions: COS7 cell lysate, fluorescence, higher = more signal;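 further: z-score combines 667nm fluorescence intensity with signal-to-noise per printed compound spot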
[17] = probe aLAP1 signal on lysate-treated microarray – cell lysate, small-molecule microarray, COS7 lysate, primary screen (AID 1124); conditions: probe aLAP1, fluorescence, higher = more signal;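 further: lysate comes from COS7 cells expressing LAP1 and is applied at 0.3 µg/mL; score merges spot fluorescence near 667 nm with signal-to-noise over triplicate slides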
[18] = test system: Sam68 (KHDRBS1); assay: compounds binding KHDRBS1 protein – biochemical, small-molecule microarray, 635 nm fluorescence, primary screen (AID 1125); conditions: higher = more signal;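 further: score merges 667 nm channel intensity with signal to noise over triplicate slides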
[19] = test system: Chordin-like protein 2 (CHRDL2); assay: compounds binding chordin-like 2 – biochemical, small-molecule microarray, 635 nm fluorescence, primary screen (AID 1126); conditions: fluorescence 635 nm, higher = more signal;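 further: printed compound slides probed with Chrdl2 protein at 4 µg/mL for 1 h at 4 C; score merges 667 nm emission intensity with signal to noise over three replicate slides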
[20] = target: Concanavalin-A (Canavalia ensiformis) (UniProt P02866); assay: compounds binding concanavalin A lectin – biochemical, small-molecule microarray, Alexa647 label, 635 nm, artefact control for SMM control protein annotation, primary screen (AID 1127); conditions: ConA-A647 binding fluorescence, higher = more signal;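 further: z combines 667 nm emission intensity with signal-to-noise across three replicate slides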
Sequence of Concanavalin-A (Canavalia ensiformis) (P02866 whole entry, looked up): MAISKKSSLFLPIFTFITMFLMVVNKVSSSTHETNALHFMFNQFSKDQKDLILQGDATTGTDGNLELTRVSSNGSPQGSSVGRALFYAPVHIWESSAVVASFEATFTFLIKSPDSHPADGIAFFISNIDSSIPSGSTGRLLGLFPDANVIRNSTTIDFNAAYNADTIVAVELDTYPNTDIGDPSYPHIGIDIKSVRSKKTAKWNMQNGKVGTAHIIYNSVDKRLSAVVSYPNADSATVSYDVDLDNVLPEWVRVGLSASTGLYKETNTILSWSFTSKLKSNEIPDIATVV

Sequence of Left-right determination factor 2 (Homo sapiens) (O00292 whole entry, looked up): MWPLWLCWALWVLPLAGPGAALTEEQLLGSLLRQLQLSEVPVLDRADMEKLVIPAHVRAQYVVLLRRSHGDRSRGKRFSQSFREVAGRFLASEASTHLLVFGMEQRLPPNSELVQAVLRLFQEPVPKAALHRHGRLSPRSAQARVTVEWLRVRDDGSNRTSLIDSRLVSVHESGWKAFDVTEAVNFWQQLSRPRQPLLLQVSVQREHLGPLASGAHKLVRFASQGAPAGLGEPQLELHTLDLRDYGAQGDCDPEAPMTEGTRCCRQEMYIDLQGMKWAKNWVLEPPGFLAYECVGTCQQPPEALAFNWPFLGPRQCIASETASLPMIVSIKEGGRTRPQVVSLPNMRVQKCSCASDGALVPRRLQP
Sequence of Albumin (Bos taurus) (P02769 whole entry, looked up): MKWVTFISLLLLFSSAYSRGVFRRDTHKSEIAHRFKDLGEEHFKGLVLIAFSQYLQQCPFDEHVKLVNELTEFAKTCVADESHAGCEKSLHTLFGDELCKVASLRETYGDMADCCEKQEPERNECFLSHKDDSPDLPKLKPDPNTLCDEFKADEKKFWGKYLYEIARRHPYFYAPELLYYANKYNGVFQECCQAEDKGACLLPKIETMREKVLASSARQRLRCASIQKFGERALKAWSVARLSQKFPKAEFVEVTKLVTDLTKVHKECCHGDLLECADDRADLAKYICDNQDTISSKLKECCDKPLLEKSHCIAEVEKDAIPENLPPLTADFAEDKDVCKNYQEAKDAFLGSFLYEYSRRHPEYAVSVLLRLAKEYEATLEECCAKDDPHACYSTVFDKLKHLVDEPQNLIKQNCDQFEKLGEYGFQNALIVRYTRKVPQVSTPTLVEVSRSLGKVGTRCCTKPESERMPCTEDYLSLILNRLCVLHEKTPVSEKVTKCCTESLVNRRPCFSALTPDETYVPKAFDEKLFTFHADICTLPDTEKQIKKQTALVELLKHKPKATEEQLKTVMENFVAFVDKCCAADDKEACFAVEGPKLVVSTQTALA
Sequence of Alpha-bungarotoxin (Bungarus multicinctus) (P60615 whole entry, looked up): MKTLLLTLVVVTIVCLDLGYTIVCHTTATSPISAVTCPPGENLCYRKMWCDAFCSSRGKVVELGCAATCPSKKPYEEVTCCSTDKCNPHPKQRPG
Sequence of Torsin-1A-interacting protein 1 (Homo sapiens) (Q5JTV8 whole entry, looked up): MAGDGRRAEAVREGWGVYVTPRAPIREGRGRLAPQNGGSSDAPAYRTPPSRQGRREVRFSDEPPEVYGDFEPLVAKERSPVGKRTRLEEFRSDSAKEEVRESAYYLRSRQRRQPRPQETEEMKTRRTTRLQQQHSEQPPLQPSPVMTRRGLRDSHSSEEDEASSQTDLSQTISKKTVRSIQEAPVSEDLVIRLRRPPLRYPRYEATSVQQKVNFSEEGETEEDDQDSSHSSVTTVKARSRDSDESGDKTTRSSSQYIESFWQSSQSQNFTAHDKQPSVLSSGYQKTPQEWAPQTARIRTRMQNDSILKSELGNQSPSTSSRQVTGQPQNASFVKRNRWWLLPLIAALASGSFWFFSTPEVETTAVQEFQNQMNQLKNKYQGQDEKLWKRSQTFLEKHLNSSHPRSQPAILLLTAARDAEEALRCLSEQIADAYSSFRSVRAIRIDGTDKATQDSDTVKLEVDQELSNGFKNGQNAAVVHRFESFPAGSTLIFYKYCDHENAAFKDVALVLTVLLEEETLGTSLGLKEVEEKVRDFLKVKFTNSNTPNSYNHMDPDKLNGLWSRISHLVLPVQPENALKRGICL

Row | SMILES | composite z-score [1] | z-score [2] | composite z-score [3] | composite z-score [4] | composite z-score [5] | composite z-score [6] | composite z-score [7] | composite z-score [8] | composite z-score [9] | composite z-score [10] | composite z-score [11] | composite Z-score [12] | composite z-score [13] | composite z-score [14] | composite z-score [15] | composite z-score [16] | composite z-score [17] | composite z-score [18] | composite z-score [19] | composite z-score [20]
1 | CC(C)(C)N1CC=CC23O[C@@H]4/C=C\CCCOC(=O)C4[C@H]2C(=O)N(CCCCCCO)[C@@H]3C1=O (stereo not given in full) | -0.802 | -0.762 | -1.03 | -0.558 | 0.337 | -0.0873 | 0.0952 | 0.382 | 1.24 | -1.34 | 0.708 | -0.617 (inactive) | -0.284 | -0.117 | 0.938 | 0.185 | 0.495 | -1.35 | -1.25 | -1.42
2 | CC(C)CNC(=O)[C@@H]1c2ccccc2C(=O)N(C2Cc3ccccc3C2)[C@H]1c1ccc(CO)cc1 | 1.11 | -0.235 | -0.325 | -0.588 | -0.616 | -0.101 | -0.185 | 0.325 | 0.691 | -0.205 | -0.191 | -0.577 (inactive) | -0.219 | -0.0984 | 0.687 | 0.284 | 1.45 | 0.547 | -0.0902 | 0.378
3 | CC(C)CNC(=O)[C@@H]1c2ccccc2C(=O)N(Cc2ccccc2)[C@H]1c1ccc(CO)cc1 | 0.93 | 0.372 | -1.35 | -0.148 | -0.202 | -0.253 | -0.1 | 0.127 | 0.936 | -0.865 | -0.159 | -0.318 (inactive) | -0.394 | -0.122 | 0.83 | 1.63 | 1.35 | 0.293 | -1.1 | -0.102
4 | NCCCC[C@@H]1NC(=O)[C@H]2C[C@@H](C(=O)O)[C@@H](c3cccc(OCCO)c3)N2C1=O | 1.4 | -1.56 | 1.53 | 0.441 | -0.197 | 0.0017 | 0.166 | 1.33 | 1.07 | 2.12 | 0.294 | 1.71 (inactive) | 0.526 | -0.0106 | 0.396 | 2.88 | 0.521 | 1.29 | 1.39 | 1.1
5 | [N-]=[N+]=Nc1ccccc1[C@@H]1OC(c2ccc(OCCCO)cc2)=N[C@]1(Cc1ccccc1)C(N)=O | 1.06 | -0.837 | -0.391 | 1.04 | 0.719 | -0.166 | 0.173 | -0.0956 | 0.0305 | 0.209 | 0.503 | -0.0189 (inactive) | 0.0694 | -0.0149 | 0.724 | 1.07 | -0.247 | 0.495 | -0.178 | 0.0171
6 | COCCCNC(=O)[C@@]1(Sc2ccc(C)cc2)CC(=O)N(C2CCCCC2)[C@@H]1c1ccc(CO)cc1I | 1.01 | -2.63 | 0.816 | 0.99 | 0.565 | -0.0853 | -0.0362 | -0.631 | 1.34 | 1.99 | 0.68 | 0.441 (inactive) | 0.145 | -0.0096 | 0.481 | 1.8 | 0.0839 | 1.25 | 0.818 | 1.07
7 | [N-]=[N+]=NCc1ccccc1[C@@H]1OC(c2ccc(OCCCO)cc2)=N[C@]1(Cc1ccccc1)C(=O)NCc1ccccc1 | 1.28 | -2.34 | 0.0086 | 1.87 | 0.237 | 0.0495 | 0.0181 | -0.489 | 1.12 | 0.688 | 0.937 | -0.04 (inactive) | 0.0774 | -0.0349 | 0.782 | 2.99 | 0.388 | 0.826 | -0.691 | 1.08
8 | [N-]=[N+]=NCc1ccccc1C[C@]1(C(=O)NCc2ccccc2)N=C(c2ccc(OCCCO)cc2)O[C@H]1c1ccccc1CN=[N+]=[N-] | 1.42 | -2.3 | -0.578 | 1.36 | 0.533 | 0.0474 | 0.338 | -0.0439 | 1.9 | 1.87 | 0.735 | 0.597 (inactive) | 0.192 | 0.0522 | 0.727 | 2.67 | 0.478 | 0.839 | -0.324 | 0.958
9 | COC(=O)[C@@]1(CCS(=O)(=O)c2ccccc2)N=C(c2ccc(OCCCO)cc2)O[C@H]1c1ccccc1N=[N+]=[N-] | 1.38 | -1.83 | 0.406 | 1.29 | 0.383 | -0.0455 | -0.0904 | 0.424 | 0.861 | 2.23 | 0.827 | -0.0127 (inactive) | 0.0237 | 0.0196 | 0.356 | 2.92 | 0.406 | 1.3 | 0.889 | 1.11
10 | CCCCN1CC=CC23O[C@@H]4/C=C\CCC(C)OC(=O)C4[C@H]2C(=O)N(C(C)CO)[C@@H]3C1=O (stereo not given in full) | -1.13 | 0.263 | -0.0716 | -0.325 | -1.04 | -0.178 | -0.2 | -0.188 | 0.201 | -0.606 | -1.58 | 0.319 (inactive) | -0.0498 | -0.0907 | 0.822 | -0.986 | 0.103 | -0.879 | -0.0668 | -0.59
11 | CCCCNC(=O)c1ccc(C#C[Si](C)(C)C)c(OC(C)=O)c1 | 0.315 | 0.93 | 0.431 | -0.262 | -0.834 | -0.191 | 0.0952 | -0.185 | 0.37 | 0.25 | -0.175 | 0.378 (inactive) | -0.0328 | -0.154 | -0.14 | 0.353 | 0.0462 | 0.469 | 0.782 | 0.0668
